Potency data for 70 molecules are collected here from ChEMBL document CHEMBL1201862, “PubChem BioAssay data set” (2004).

Screen size: about 400,000 compounds; about 2,100 (0.53%) were called active. Roughly 14% stayed inconclusive and do not appear here. The sample holds actives, similar compounds and a random draw of the others, so the mix is not that of the screen. How the calls were made is not given here.

In this assay the target is Ataxin-2 (Homo sapiens) (UniProt Q99700). The assay is described as follows: qHTS for Inhibitors of ATXN expression. The format is functional. On the technique in general: qHTS replaces the single test concentration by a dilution series.
Ataxin-2 (Homo sapiens), sequence (Q99700 whole entry): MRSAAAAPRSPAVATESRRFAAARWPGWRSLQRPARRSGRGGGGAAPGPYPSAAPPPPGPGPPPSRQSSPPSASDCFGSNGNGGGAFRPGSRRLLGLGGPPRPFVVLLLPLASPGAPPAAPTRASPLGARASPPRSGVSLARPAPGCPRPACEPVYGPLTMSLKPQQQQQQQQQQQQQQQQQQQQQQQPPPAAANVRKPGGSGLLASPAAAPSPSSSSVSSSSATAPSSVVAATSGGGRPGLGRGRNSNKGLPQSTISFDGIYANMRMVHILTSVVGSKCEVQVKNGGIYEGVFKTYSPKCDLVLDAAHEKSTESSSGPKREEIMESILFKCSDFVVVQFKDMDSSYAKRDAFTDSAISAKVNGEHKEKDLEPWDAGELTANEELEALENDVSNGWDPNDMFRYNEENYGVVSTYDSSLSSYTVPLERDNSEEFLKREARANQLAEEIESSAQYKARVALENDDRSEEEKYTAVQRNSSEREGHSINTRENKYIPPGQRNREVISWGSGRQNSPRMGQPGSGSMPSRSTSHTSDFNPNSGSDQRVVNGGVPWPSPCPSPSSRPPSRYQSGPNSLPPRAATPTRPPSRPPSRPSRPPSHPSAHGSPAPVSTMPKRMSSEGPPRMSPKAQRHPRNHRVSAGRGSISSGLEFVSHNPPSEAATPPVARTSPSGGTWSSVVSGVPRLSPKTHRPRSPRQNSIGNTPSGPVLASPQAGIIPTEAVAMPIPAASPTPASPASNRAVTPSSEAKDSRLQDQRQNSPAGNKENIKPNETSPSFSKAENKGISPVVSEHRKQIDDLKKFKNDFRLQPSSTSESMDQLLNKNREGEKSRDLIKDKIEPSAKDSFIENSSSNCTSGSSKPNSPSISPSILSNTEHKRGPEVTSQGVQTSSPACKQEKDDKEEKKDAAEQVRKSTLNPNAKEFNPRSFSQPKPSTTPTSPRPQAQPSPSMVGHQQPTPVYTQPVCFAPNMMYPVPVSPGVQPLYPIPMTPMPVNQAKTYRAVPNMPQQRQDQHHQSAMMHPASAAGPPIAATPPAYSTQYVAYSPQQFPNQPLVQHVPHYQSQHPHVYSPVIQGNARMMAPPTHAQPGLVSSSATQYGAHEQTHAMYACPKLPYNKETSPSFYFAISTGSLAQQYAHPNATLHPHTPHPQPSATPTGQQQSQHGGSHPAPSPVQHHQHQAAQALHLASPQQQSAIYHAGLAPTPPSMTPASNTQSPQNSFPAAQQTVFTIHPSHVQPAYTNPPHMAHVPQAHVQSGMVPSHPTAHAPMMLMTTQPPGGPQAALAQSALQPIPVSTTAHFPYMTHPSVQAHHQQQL
Consider `C=CCn1c(C)c(C(C)=O)cc(NC(=O)c2ccccc2)c1=O`, for which the Potency result is “inactive”.

For `COc1cc(NC(=O)c2cc(Cl)ccc2Cl)ccc1NC(=O)c1cc2ccccc2o1`, the Potency is 22.4 µM (active). On to `NC(=O)c1cc(-c2ccccc2)nc2ccc(Br)cc12`, for which the Potency entry was “inactive”. With `O=C(COC(=O)c1ccc(Cl)nc1)Nc1ncc(Cl)cc1Cl` the entry was “inactive”; with `O=C(CN(c1ccc(Br)cc1)S(=O)(=O)c1ccc(Cl)c([N+](=O)[O-])c1)NCC1CCCO1` (stereo not given), 31.6 µM (active); with `CCCCCCn1c(=O)n2n(c1=O)[C@@H]1CN(S(=O)(=O)c3ccc(C)cc3)C[C@]1(O)[C@@H](OC(=O)NC1CCCC1)C2`, 44.7 µM (active). For the molecule `O=c1cc(-c2ccccc2)c2cc(Cl)c3c(c2o1)CN(Cc1ccccc1)CO3`, the Potency result is “inactive”.

As to `CCOc1ccc(C(=O)NCC(c2ccc(Cl)cc2)N2CCCCC2)cc1` (stereo not given), the Potency is 14.1 µM (active). Turning to `CC(C)N(Cc1ccccc1)C(=O)COC(=O)c1cnc(Cl)c(Cl)c1`, the Potency was 39.8 µM (active). In the case of `Cc1ccn2cc(-c3cc4ccccc4oc3=O)nc2c1`, the Potency result was “inactive”.

For the molecule `CCc1ccc(/C=C(/C#N)c2nc(-c3ccc(C)cc3)cs2)cc1`, the Potency entry is “inactive”. For the molecule `O=C(CN1C(=O)/C(=C\c2cccc(Br)c2)Oc2ccccc21)NCCCN1CCOCC1`, the Potency is 39.8 µM (active). For the molecule `O=C(C1=CC=CN2CCS(=O)(=O)N=C12)N1CCN(c2cccc(Cl)c2)CC1`, the Potency entry is “inactive”. Under `Clc1ccc(/C=C\c2[nH]ccc3c4ccccc4nc2-3)cc1` stands “inactive”; under `O=C(OCc1cn([C@H]2CN(CC3CCCCC3)[C@@H](c3ccc(Cl)cc3)C[C@@H]2O)nn1)c1ccccc1`, 35.5 µM (active). As to `C=CC[C@H](CC(=O)N(CCO)Cc1ccccc1)C(=O)N[C@H](COC(=O)[C@@H](CC=C)Cc1ccc(F)cc1)Cc1ccccc1`, the Potency is 22.4 µM (active). On to `Cc1cc(/C=C2/C(=N)N3C(c4ccccc4)=CSC3=NC2=O)c(C)n1-c1ccccc1`, for which the Potency result is “inactive”. With `O=C(c1cnc(Cl)c(Cl)c1)N1CCN(S(=O)(=O)c2ccc3ccccc3c2)CC1` the figure was 31.6 µM (active); with `O=C(CNC(=O)c1ccc(Br)o1)NCC1CCCCC1`, “inactive”. Take `O=C(COc1ccccc1C(=O)NCc1ccncc1)Nc1ccc(Br)cc1`: the Potency entry is “inactive”. In the case of `N#Cc1cc2cc3ccccc3nc2n2c(=O)c3ccccc3nc12`, the Potency result was “inactive”. `Cc1nc(Sc2ccc(Cl)cc2)c(C#N)c(C)c1[N+](=O)[O-]`: the Potency result is “inactive”. As for `COc1ccc(NC(=O)c2ccc(NC(=O)CCS(=O)(=O)c3cccs3)cc2)cc1Cl`, the Potency was 39.8 µM (active). For `CCOC(=O)N(C)c1c(CC)nc2c(OCc3ccc(Cl)cc3)cccn12`, the Potency was 20 µM (active). With `CCOCCCn1c(=N)c(C(=O)NCc2ccccc2)cc2c(=O)n3ccccc3nc21` the entry was “inactive”; with `NNC(=O)c1oc2nc(-c3ccc(Cl)cc3)cc(-c3ccccc3)c2c1N`, “inactive”; with `Cc1ccc(S(=O)(=O)N[C@H](C(=O)Oc2ccc3c(C(F)(F)F)cc(=O)oc3c2)c2ccccc2)cc1`, “inactive”. As for `CCn1nc(NC(=O)C2CCCO2)c2cc3cccc(C)c3nc21` (stereo not given), the Potency result was “inactive”. On to `C#CCOc1ccc(C2C3=C(CC(C)(C)CC3=O)N(CC(=O)O)C3=C2C(=O)CC(C)(C)C3)cc1`, for which the Potency result is “inactive”. For `Cc1nc(N/N=C/c2ccc(Br)cc2)cc(N2CCOCC2)n1`, the Potency result was “inactive”. With `Cc1c(Cc2ccccc2)c(=O)oc2cc(OC(=O)c3ccccc3)ccc12` the entry was “inactive”; with `Cc1ccc(NC(=O)Cc2ccc(Cl)cc2)nc1`, “inactive”. Turning to `Nc1ccc(SCc2nc3cccc4c3n2CCC4)cc1`, the Potency result was “inactive”. Regarding `C[C@@H]1CN([C@H](C)CO)C(=O)c2cccc(NC(=O)Nc3ccc(F)cc3)c2O[C@H]1CN(C)C(=O)Nc1ccc(C(F)(F)F)cc1`, the Potency was 28.2 µM (active).

As for `CC(=O)c1ccccc1NCC(=O)Nc1ccc(C)cc1`, the Potency entry was “inactive”. As for `O=Cc1ccc(N2N=C(c3ccccc3)CC2c2ccccc2)cc1` (stereo not given), the Potency result was “inactive”. In the case of `Cc1cc(=O)oc2cc(OC(=O)c3cncc(Br)c3)ccc12`, the Potency entry is “inactive”. Take `COc1ccc(CCn2c(=N)c(C(=O)NCC3CCCO3)cc3c(=O)n4ccccc4nc32)cc1` (stereo not given): the Potency is 15.8 µM (active). Regarding `CCc1c(C)c2cc(Cl)c(O)c(CN(CC)CC)c2oc1=O`, the Potency result is “inactive”. Take `NC(c1ccccc1)c1csc(Nc2ccc(C(F)(F)F)cn2)n1` (stereo not given): the Potency is 35.5 µM (active). Take `COc1ccc(-c2cc3ccc(O)c(CN4CCCCC4C)c3oc2=O)cc1OC` (stereo not given): the Potency entry is “inactive”. For `CCCCN=C(S)NNc1c(Cl)cc(Cl)cc1Cl`, the Potency result is “inactive”.

As to `CCc1cc(=O)oc2c(C)c3c(cc12)CN(CCc1ccccc1OC)CO3`, the Potency result is “inactive”. With `COc1cc2cc(CNc3ccccc3)c(=O)n(CC(=O)Nc3ccccc3)c2cc1OC` the entry was “inactive”. Take `CC(C)(C)[S+]([O-])N1Cc2cc(C(=O)NCc3ccc(Oc4ccccc4)cc3)nc(-c3cccc(-c4cc5ccccc5o4)c3)c2[C@H]1CCO` (stereo not given in full): the Potency was 35.5 µM (active).

For `COc1cc(C2CC(c3cccnc3)=NN2c2ccc(F)cc2)cc(OC)c1OC` (stereo not given), the Potency entry is “inactive”. Under `COc1ccccc1CN1CCc2c([nH]c3ccccc23)C1` stands “inactive”. For the molecule `Cc1ccc(C(=O)C2=C(O)C(=O)N(Cc3cccnc3)C2c2ccc(Cl)cc2)o1` (stereo not given), the Potency entry was “inactive”. `N#Cc1ccccc1NC(=O)CSc1nc(-c2ccccc2)cc(C(F)(F)F)c1C#N`: the Potency result was “inactive”.

`O=C(c1ccccc1)c1ccc2cc(O)ccc2c1`: the Potency entry is “inactive”. Regarding `CC(C(=O)N1CCOCCOCCOCCOCCOCC1)N1C(=O)c2ccccc2C1=O` (stereo not given), the Potency result is “inactive”. With `COc1ccc2nc(-c3ccccc3)cc(C(=O)N3CCC3)c2c1`, the Potency result was “inactive”. Under `CN(C)C(=O)CCc1ccc2c3c([nH]c2c1)[C@]1(CCC2CCCC2)[C@@H](C(=O)N2CCOCC2)C[C@H](CC(=O)NCc2cccc(C(F)(F)F)c2)C(=O)N1CC3` stands 31.6 µM (active). For the molecule `O=C1OCCN1C(=O)[C@H]1[C@H](c2ccccc2)C(c2cccc(Cl)c2)=NN1c1ccccc1`, the Potency result is “inactive”.

For `Cc1nn2c(NCCN(C)C)c3c(nc2c1-c1ccccc1)CCCC3`, the Potency is 35.5 µM (active). As to `CCCc1nc2ccc(C(=O)OC)cn2c1Cc1ccccc1C(F)(F)F`, the Potency was 39.8 µM (active). With `COC(=O)CCNC(=O)c1ccc2nc(Cc3ccc(OC)cc3)oc2c1` the entry was “inactive”; with `COc1cccc(N2C(=O)C3CCCN3C2=S)c1` (stereo not given), “inactive”. Regarding `CN(CCC#N)C(=O)COC(=O)c1c2c(nc3ccccc13)/C(=C\c1ccco1)CC2`, the Potency entry was “inactive”.

For `CCc1ccc(C2=CC(c3cccc(Br)c3)n3nnnc3N2)cc1` (stereo not given), the Potency result is “inactive”.

With `COc1ccc(-c2c(C)c3ccc(O)c(CN4CCCCC4C)c3oc2=O)cc1OC` (stereo not given), the Potency entry was “inactive”. For the molecule `O=[N+]([O-])c1ccc(Nc2nc(N3CCOCC3)nc(N3CCOCC3)n2)cc1`, the Potency result was “inactive”. With `Nc1ccc(/C=C/C(=O)c2cccs2)cc1` the entry was “inactive”. With `O=C1N/C(=C/c2cccn2-c2ccc(F)cc2)C(=O)N1Cc1ccccc1` the entry was “inactive”; with `COc1ccc(C23CC4CC(CC(C4)C2)C3)cc1C(=O)NCCN(C)C`, 22.4 µM (active); with `CCCCNc1c(-c2ccc(SC(C)CC)cc2)nc2cnccn12` (stereo not given), “inactive”.

On to `CCN(C(=O)Cc1c(C(=O)O)n(CC)c2ccccc12)c1ccccc1C`, for which the Potency entry is “inactive”. Under `CCN(CC)c1ccc(/C=C(\C#N)C(=O)NCc2ccccc2)cc1` stands “inactive”; under `O=C(Cc1ccc(Cl)cc1)NCCc1ccc(F)cc1`, “inactive”. Take `COc1ccc(-c2cc(C(F)(F)F)n3ncc(C(=O)N4CCCCC4c4cccnc4)c3n2)cc1` (stereo not given): the Potency result is “inactive”.
